In the library only some 32% were active in any assay of this set; here they are far more common.
PostGolgi ctrl – growth inhibition of yeast control strain, primary screen, counter-screen for post-Golgi transport modulator project | inhibition, % at 10 µM | efflux-deficient yeast background strain, growth absorbance A615, 16 h | 5% of 98,000 active
CYP2C19 activ – human CYP2C19 activators, primary screen, biochemical, luminescence. Cytochrome P450 2C19 (Homo sapiens), P33261. recombinant CYP2C19, luciferin-H EGE luminescence; hits give high values; 0 = fully inhibited enzyme, 1 = untreated enzyme. activation factor at 5 µM. 96,000 tested, under 10 active. AID 1025, 2008;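 active = activation factor of at least 2 at 5 µM in the primary screen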;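 also: 0 = wells with 2.5 mM tranylcypromine and 1 = vehicle-only wells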
PostGolgi yeast – phenotypic screen on post-Golgi transport, primary screen; post-Golgi transport phenotypic cell assay; inhibition, % at 10 µM; 0.9% of 98,000 active; AID 739, 2007;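 also: yeast cells grown in 1536-well plates; yeast grown about 18 h at 30C before absorbance read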
CYP2C9 activ – human CYP2C9 activators, primary screen, biochemical, luminescence | 1.4% of 96,000 active | Cytochrome P450 2C9 (Homo sapiens), P11712 | recombinant CYP2C9, luciferin-H conversion; hits give high values; factor 1 = untreated enzyme, 0 = blocked | activation factor at 5 µM;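 active = activation factor of 2 or more for CYP2C9 at a 5 µM dose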;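 also: 0 = sulfaphenazole-blocked wells and 1 = vehicle-only wells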
Target sequence (P11712 whole entry, looked up): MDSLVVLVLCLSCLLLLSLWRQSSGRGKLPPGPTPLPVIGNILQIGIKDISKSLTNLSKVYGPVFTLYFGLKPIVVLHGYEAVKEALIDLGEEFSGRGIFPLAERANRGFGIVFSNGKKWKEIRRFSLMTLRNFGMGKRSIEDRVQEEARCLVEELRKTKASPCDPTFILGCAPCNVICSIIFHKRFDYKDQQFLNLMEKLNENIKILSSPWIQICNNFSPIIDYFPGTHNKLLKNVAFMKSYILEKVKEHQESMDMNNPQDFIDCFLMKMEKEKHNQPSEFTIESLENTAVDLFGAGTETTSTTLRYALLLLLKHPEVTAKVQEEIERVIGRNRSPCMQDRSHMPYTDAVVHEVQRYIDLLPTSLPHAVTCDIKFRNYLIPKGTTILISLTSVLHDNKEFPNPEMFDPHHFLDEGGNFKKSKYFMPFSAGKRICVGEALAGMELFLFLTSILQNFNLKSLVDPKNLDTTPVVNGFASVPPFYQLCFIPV
CYP2C19 inh – blockers of cytochrome P450 2C19 activity – biochemical, luminescence, ADME assay, primary screen; CYP2C19 Supersomes, luciferin-H EGE luminescence, 30 min; inhibition, % at 5 µM; AID 778, 2007; 21% of 96,000 active;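 active = CYP2C19 inhibition above a set limit at 5 µM in the primary screen, cut at about 50% in these data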;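 also: plate controls were negative control wells for no effect and 2.5 mM tranylcypromine positive control for full effect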
CYP2C9 inh – blockers of cytochrome P450 2C9 activity – biochemical, luminescence, ADME assay, primary screen; inhibition, % at 5 µM; CYP2C9 Supersomes, luciferin-H conversion; P11712; 20% of 96,000 active; AID 777, 2007;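 active = blocking of liver enzyme CYP2C9 beyond about 50% at 5 µM, limit read from the data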
* hit, by the source's call. Rule as the data show it, unless noted: active = inhibition above about 30%; inactive = the rest.

Screening COc1ccc(N2C(=O)CC(Nc3ccc(N4CCOCC4)cc3)C2=O)c(OC)c1 (configuration not stated) returned PostGolgi ctrl 22, CYP2C19 activ 1, PostGolgi yeast -3, CYP2C9 activ 0.9, CYP2C19 inh 4 and CYP2C9 inh 12.
`O=C(Nc1cnc2sccn2c1=O)c1ccc(Cl)cc1Cl` gave PostGolgi ctrl 32*, CYP2C19 activ 0.9, PostGolgi yeast -3, CYP2C9 activ 1.6, CYP2C19 inh 7 and CYP2C9 inh -58.
Screening O=C(Nc1cnn(Cc2ccc(Cl)cc2Cl)c1)c1noc2c1CCCC2 returned PostGolgi ctrl 33* and PostGolgi yeast -5.
`CCC(=O)N1c2ccc(S(=O)(=O)CCC(=O)NCCC3=CCCCC3)cc2CC1C` (configuration not stated) gave PostGolgi ctrl 1, CYP2C19 activ 0.8, PostGolgi yeast -2, CYP2C9 activ 0.4, CYP2C19 inh 21 and CYP2C9 inh 61*.
Cc1ccc(S(=O)(=O)N(C)Cc2nc(-c3ccccn3)no2)cc1 was read as PostGolgi ctrl 18, CYP2C19 activ 1.1, PostGolgi yeast -17, CYP2C9 activ 1, CYP2C19 inh -7 and CYP2C9 inh -1.
O=C(NC1CCS(=O)(=O)C1)OC1CCCCC1 (configuration not stated) was read as PostGolgi ctrl 10 and PostGolgi yeast 8.
Cc1ccc(C(=O)NCC(=O)OCC(=O)c2c(N)n(C)c(=O)n(C)c2=O)s1 was read as PostGolgi ctrl 1, CYP2C19 activ 0.9, PostGolgi yeast 6, CYP2C9 activ 0.4, CYP2C19 inh 7 and CYP2C9 inh 58*.
`CCOc1ccc(C=O)cc1CN1CCCCC1` gave PostGolgi ctrl 7, CYP2C19 activ 1, PostGolgi yeast 1, CYP2C9 activ 0.9, CYP2C19 inh -3 and CYP2C9 inh 13.
For Cc1nc2ccc(S(=O)(=O)NC(C(=O)NCc3ccco3)C(C)C)cc2s1 (configuration not stated) the results were PostGolgi ctrl 1, CYP2C19 activ 0.9, PostGolgi yeast 5, CYP2C9 activ 0.9, CYP2C19 inh 6 and CYP2C9 inh 13.
For COC(=O)c1ccc(C(c2c(N)n(Cc3ccccc3)c(=O)n(C)c2=O)N2CCOCC2)cc1 (configuration not stated) the results were PostGolgi ctrl -2, CYP2C19 activ 0.7, PostGolgi yeast -18, CYP2C9 activ 0.7, CYP2C19 inh 26 and CYP2C9 inh 28.
Screening O=S(=O)(/N=C(\Sc1ccccc1)c1ccccc1)c1ccc(Cl)cc1 returned PostGolgi ctrl 8, CYP2C19 activ 0.8, PostGolgi yeast -2, CYP2C9 activ 0.4, CYP2C19 inh 16 and CYP2C9 inh 62*.
COc1ccc(N2CCN(C(=O)CSc3nnc(C)c(=O)[nH]3)CC2)cc1 was read as PostGolgi ctrl 12, CYP2C19 activ 1, PostGolgi yeast 1, CYP2C9 activ 0.9, CYP2C19 inh 4 and CYP2C9 inh 13.
`CCOC(=O)c1ccccc1-n1c(C)cc(C2N=C(N)Nc3nc4ccccc4n32)c1C` (configuration not stated) gave PostGolgi ctrl 6, CYP2C19 activ 0.7, PostGolgi yeast 2, CYP2C9 activ 0.7, CYP2C19 inh 29 and CYP2C9 inh 34.
Screening COc1ccc(S(=O)(=O)N2CCN(c3cccc(C)c3C)CC2)cc1 returned PostGolgi ctrl 35*, CYP2C19 activ 0, PostGolgi yeast -10, CYP2C9 activ 0.1, CYP2C19 inh 97* and CYP2C9 inh 88*.
For Cc1ccc(S(=O)(=O)NC(=O)NCc2ccc3c(c2)OCO3)cc1 the results were PostGolgi ctrl 20, CYP2C19 activ 1.2, PostGolgi yeast -5, CYP2C9 activ 1, CYP2C19 inh -17 and CYP2C9 inh -2.
`CSc1nc(=NC(C)=O)ss1` gave PostGolgi ctrl 15, CYP2C19 activ 1, PostGolgi yeast 5, CYP2C9 activ 1, CYP2C19 inh 0 and CYP2C9 inh 3.
For Cc1ccc(NC(=O)CNc2ccc(OC(C)C)cc2)cc1 the results were PostGolgi ctrl 1, CYP2C19 activ 0.7, PostGolgi yeast -3, CYP2C9 activ 0.3, CYP2C19 inh 33 and CYP2C9 inh 70*.
Screening Cc1cc(NC(=O)COC(=O)c2n[nH]c3ccccc23)no1 returned PostGolgi ctrl 8, CYP2C19 activ 0.8, PostGolgi yeast -6, CYP2C9 activ 0.9, CYP2C19 inh 18 and CYP2C9 inh 10.
Screening CC(=C1C2C=CC1C1C(=O)NC(=O)C21)c1ccccc1 (configuration not stated) returned PostGolgi ctrl 24, CYP2C19 activ 0.2, PostGolgi yeast 3, CYP2C9 activ 1.2, CYP2C19 inh 79* and CYP2C9 inh -18.
Screening Cn1c(=O)c2c(nc(NCc3ccc4c(c3)OCO4)n2Cc2ccc(F)cc2)n(C)c1=O returned PostGolgi ctrl 19, CYP2C19 activ 0.7, PostGolgi yeast -8, CYP2C9 activ 0.8, CYP2C19 inh 26 and CYP2C9 inh 23.
For CCOC(=O)Cc1csc(NC(=O)CSc2nnc(-c3ccc(OC)cc3)n2C)n1 the results were PostGolgi ctrl 3, CYP2C19 activ 0.7, PostGolgi yeast 0, CYP2C9 activ 0.4, CYP2C19 inh 30 and CYP2C9 inh 59*.
`CS(=O)(=O)N(CC(=O)NCc1ccncc1)Cc1ccc(Cl)cc1` gave PostGolgi ctrl -2, CYP2C19 activ 0, PostGolgi yeast 13, CYP2C9 activ 0.1, CYP2C19 inh 99* and CYP2C9 inh 94*.
Cn1c(=O)cc(SCC(=O)NCC2COc3ccccc3O2)c2ccccc21 (configuration not stated) was read as PostGolgi ctrl -8, CYP2C19 activ 0.8, PostGolgi yeast 16, CYP2C9 activ 1.1, CYP2C19 inh 21 and CYP2C9 inh -9.
For O=C(NCc1ccco1)C1CCCN1S(=O)(=O)c1ccc2ccccc2c1 (configuration not stated) the results were PostGolgi ctrl 10, CYP2C19 activ 0.1, PostGolgi yeast 19, CYP2C9 activ 1.8, CYP2C19 inh 88* and CYP2C9 inh -80.
For Cc1ccsc1/C=C1\CCc2ccccc2C1=O the results were PostGolgi ctrl 14, CYP2C19 activ 0.1, PostGolgi yeast 3, CYP2C9 activ 0.1, CYP2C19 inh 93* and CYP2C9 inh 87*.
Screening O=C(NCc1cccs1)c1ccccc1 returned PostGolgi ctrl 9, CYP2C19 activ 0.8, PostGolgi yeast -5, CYP2C9 activ 0.9, CYP2C19 inh 22 and CYP2C9 inh 5.
For CCn1c(O)c(C=NC2CCCC2)sc1=S the results were PostGolgi ctrl 10, CYP2C19 activ 0.3, PostGolgi yeast 11, CYP2C9 activ 0.5, CYP2C19 inh 69* and CYP2C9 inh 51*.

High-throughput results deposited in PubChem by several laboratories.
